This excerpt belongs to a sample that is enriched for hits.
Methyltransferases: Primary Screen for Target Class Profiling of Small Molecule Inhibitors of Methyltransferases; purified enzyme, MTase-Glo SAH luminescence; active compounds read low; 3.9% of 25,000 active; calls only at 40 µM; call rule not given here
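Each enzyme was reacted with SAM and its substrate, with compounds tested once at 40 uM; SAH formed was read by MTase-Glo luminescence.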
An asterisk follows results filed as active; ! = not active in a repeat. % is set by controls: 0 for no effect and ±100 for the full control effect.

What do the screens show for `CC(=O)c1ccc(Nc2nc3c(S(=O)(=O)c4ccc(C)c(C)c4)nnn3c3ccc(Cl)cc23)cc1`?
Methyltransferases: inactive

Results for CC1CCC(NC(=O)C2(C)Cn3c(ccc3-c3ccccc3)C(=O)N2Cc2ccccc2Cl)CC1 (stereo not drawn) ?
Methyltransferases: inactive

How did Cn1cc(-c2cnc3ccc4ccc(CS(=O)(=O)NCc5ccccn5)cc4c(=O)c3c2)cn1 do in these assays?
Methyltransferases: active

How did CC1(C(=O)NC2CCCCCCC2)Cn2c(cc3sccc32)C(=O)N1Cc1ccccc1F (stereo not drawn) do in these assays?
Methyltransferases: inactive

Results for COC(=O)C1=C(C)NC(C)=C(C(=O)OC)C1c1cccc(NC(=O)NCCCN2CCC(c3cccc(OC)c3)CC2)c1 ?
Methyltransferases: active!

Results for COc1ccccc1CN1C(=O)c2cc3ccccc3n2CC1(C)C(=O)NC1CCCC1 (stereo not drawn) ?
Methyltransferases: inactive

How did CCOC(=O)c1cccc(N2C(=O)c3cc4ccccc4n3CC2(C)C(=O)NCCC(C)C)c1 (stereo not drawn) do in these assays?
Methyltransferases: inactive

Results for CCc1ccc(CNC(=O)c2ncn3c2C(=O)N(C2CC2)C(C)(C(=O)NCc2ccccc2OC)C3)cc1 (stereo not drawn) ?
Methyltransferases: inactive

Results for COc1cc(/C=C(\C#N)C(=O)Nc2nnc(C(F)(F)F)s2)ccc1OCc1ccc(C(F)(F)F)cc1C(F)(F)F ?
Methyltransferases: inactive

What do the screens show for `C=C1C(=O)O[C@@H]2[C@H]3O[C@]3(C)CCC=C(C)CC[C@@H]12`?
Methyltransferases: inactive

How did c1cc(N[C@@H]2CCNC2)nc(-c2cnc3ccc(-c4cn[nH]c4)cn23)c1 do in these assays?
Methyltransferases: active

What do the screens show for `C/C=C(/C)C(=O)O[C@@H]1C[C@@H](OC(=O)/C(C)=C\C)[C@@]2(C)C3C(=O)C=C(C)C2C3C1(C)C`?
Methyltransferases: inactive

Results for CCc1cc2c(cc3n2CC(C)(C(=O)NC2CCCCC2)N(c2cccc(OC)c2)C3=O)s1 (stereo not drawn) ?
Methyltransferases: inactive

Results for Cc1ccc(-c2n[nH]n3c2nc(=O)c2ccc(C(=O)NCCc4ccccc4)cc23)cc1 ?
Methyltransferases: inactive

What do the screens show for `Cc1cc(Nc2ccc(NC(=O)c3ccc(Nc4ccnc5ccccc45)cc3)cc2)nc(N)n1`?
Methyltransferases: active

How did CCc1cc2c(cc3n2CC(C)(C(=O)NC2CCCCC2)N(Cc2ccc(F)cc2)C3=O)s1 (stereo not drawn) do in these assays?
Methyltransferases: inactive

What do the screens show for `CCOc1ccc(N2C(=O)c3cc(-c4cccs4)nn3CC2(C)C(=O)NC2CCCCC2)cc1` (stereo not drawn)?
Methyltransferases: inactive

How did CCOC(=O)c1cc2n(n1)CC(C)(C(=O)NCCCOC)N(c1ccc(OC)c(OC)c1)C2=O (stereo not drawn) do in these assays?
Methyltransferases: inactive

How did O=C(O)c1ccc(OC2OC(CO)C(O)C(O)C2O)cc1 (stereo not drawn) do in these assays?
Methyltransferases: inactive

Results for C=C[C@](C)(CC/C=C(\C)C(=O)O)O[C@@H]1OC[C@H](O)[C@H](O)[C@H]1O ?
Methyltransferases: active

How did Cc1cc2c(cc3n2CC(C)(C(=O)NC2CCCCCCC2)N(Cc2cccc(Cl)c2)C3=O)o1 (stereo not drawn) do in these assays?
Methyltransferases: inactive

How did Cc1cccc(N2CCN(C(=O)CCc3nnc4n(CC(C)C)c(=O)c5ccccc5n34)CC2)c1C do in these assays?
Methyltransferases: active

Results for O=C(NC1CC1)c1ccc2c(=O)nc3c(-c4ccc(Cl)cc4)n[nH]n3c2c1 ?
Methyltransferases: inactive

What do the screens show for `COC(=O)c1ncn2c1C(=O)N(c1ccc3c(c1)OCCO3)C(C)(C(=O)NCc1ccccc1)C2` (stereo not drawn)?
Methyltransferases: inactive

Results for CC1(C(=O)NCc2ccccc2)Cn2c(cc3ccccc32)C(=O)N1Cc1ccccc1 (stereo not drawn) ?
Methyltransferases: inactive

Results for CC1=CC(=O)CC(C)(C)C1(O)CCC(C)O (stereo not drawn) ?
Methyltransferases: active

How did CC(O)(CC(=O)O)CC(=O)OCc1ccc(O[C@@H]2O[C@H](CO)[C@@H](O)[C@H](O)[C@H]2O)cc1 (stereo partly drawn) do in these assays?
Methyltransferases: active

How did Cc1ccccc1CNC[C@H]1Cn2c(-c3ccccc3)cnc2CO1 do in these assays?
Methyltransferases: inactive

How did COC(=O)CCSC/C=C(\C)CCn1cc(CCc2ccc(-c3ccccc3)cc2)nn1 do in these assays?
Methyltransferases: active!

Results for COc1cc2ncnc(Nc3ccc(F)c(Cl)c3)c2cc1NC(=O)/C=C/CN1CCCCC1 ?
Methyltransferases: active

How did OC[C@H]1O[C@@H](n2cnc3c(NC4CCCC4)ncnc32)[C@H](O)[C@@H]1O do in these assays?
Methyltransferases: inactive

Results for CN(C)CCN1C(=O)c2cc3occc3n2CC1(C)C(=O)NC1CCCCCCC1 (stereo not drawn) ?
Methyltransferases: inactive

What do the screens show for `CC(C)(C)c1cc2n(n1)CC(C)(C(=O)NC1CCCCCC1)N(c1ccc(F)cc1)C2=O` (stereo not drawn)?
Methyltransferases: inactive

Results for O=C(Nc1ccc(F)cc1)c1ccnc2[nH]ccc12 ?
Methyltransferases: inactive

How did O=S(=O)(Nc1ccccc1Cl)c1ccc2[nH]c3c(c2c1)CCCC3 do in these assays?
Methyltransferases: inactive

Results for CCN1CC(C(=O)N(C)Cc2ccc(Oc3ccccc3)cc2)CCC1=O (stereo not drawn) ?
Methyltransferases: inactive

How did CCOC(=O)c1cc2n(n1)CC(C)(C(=O)NC1CCC(C)CC1)N(Cc1ccc3c(c1)OCO3)C2=O (stereo not drawn) do in these assays?
Methyltransferases: inactive

Results for O=C(CCC1CCN(S(=O)(=O)c2ccccc2)CC1)NCCCN1CCCC1=O ?
Methyltransferases: inactive

How did COCC(=O)N(C)Cc1ccc(F)cc1 do in these assays?
Methyltransferases: inactive

Results for O=C1CCCN1c1ccc(CN2CC(=O)N(Cc3ccccc3F)c3ccccc3S2(=O)=O)cc1 ?
Methyltransferases: inactive

How did COc1ccc2c(c1)OCC(C(=O)NCc1noc(-c3ccco3)n1)C2 (stereo not drawn) do in these assays?
Methyltransferases: inactive

Results for COc1cccc(CNC(=O)c2ccc3c(=O)nc4c(-c5cccc(F)c5)n[nH]n4c3c2)c1 ?
Methyltransferases: inactive

What do the screens show for `COc1ccc(NS(=O)(=O)c2ccc3c(c2)n(C)c(=O)n3C)cc1OC`?
Methyltransferases: inactive

Results for CC(c1ccccc1)N1C(=O)c2ccccc2CC1(C)C(=O)NC1CCCCCCC1 (stereo not drawn) ?
Methyltransferases: inactive

What do the screens show for `CCOc1ccc(N2C(=O)c3cc(-c4ccccc4)nn3CC2(C)C(=O)NCc2ccccc2)cc1` (stereo not drawn)?
Methyltransferases: inactive

What do the screens show for `CC(C)C[C@H](CO)Nc1nc(S[C@@H](C)c2ccccc2)nc2nc(N)sc12`?
Methyltransferases: active

How did COCCNC(=O)CCc1nnc2n(Cc3ccc(Cl)cc3)c(=O)c3ccccc3n12 do in these assays?
Methyltransferases: inactive

Results for CC1(C(=O)NC2CCCCCCC2)Cn2c(ccc2-c2ccco2)C(=O)N1Cc1cccc(F)c1 (stereo not drawn) ?
Methyltransferases: inactive
